Source: PubChem BioAssay
Hits are enriched below; roughly 18% of the tested compounds scored in any of these assays.
TDP1 cell CPT = DT40-hTDP1 cell growth loss with CPT | actives 12% (n = 420,000) | Potency, µM (highest dose often 46.2 µM), inactives show at the top dose activity change, negative = growth inhibition, usual class: inhibitors | chicken DT40 Tdp1-/-;hTDP1 cells + 20 nM CPT, ATP luminescence, 48 h | AID 686979; also: potency is read from the fitted curve at half-maximal effect; nearly all actives have a fitted effect of over 55% in size
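Chicken DT40 Tdp1-/- cells stably complemented with human TDP1 were seeded at 400 cells/well in medium containing 20 nM camptothecin, exposed to pin-transferred compounds, and grown at 37 °C for at least 48 hr. Viability was read as ATP luminescence.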
TDP1 block = TDP1 (human) enzyme inhibition. recombinant TDP1, AlphaScreen DNA substrate cleavage. actives 0.28% (n = 350,000). Potency, µM (series often up to 130 µM), without a hit: at the top dose activity change, negative = inhibition, hits mostly inhibitors; also: potency is read from the fitted curve at half-maximal effect; nearly all actives have a fitted effect of over 40% in size
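Tdp1 1 nM final; 15 min RT w/ cpd; substrate 15 nM, 5 min; beads 10 ug/ml, 10 min; AlphaScreen read. Neg ctrl: no enzyme.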
Six1-Eya2 blk = inhibitors of human Six1/Eya2 interaction. Q15475+O00167. AlphaScreen GST-Six1/His-Eya2 binding, biochemical; active compounds read low. activity change, % (concentration not given with the values). actives 0.56% (n = 360,000). AID 651725; in the data active = activity change below about -65%; inconclusive = mostly about -30% to -63%
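AlphaScreen with GST-Six1 and His-Eya2 (5X mix: 250 nM and 500 nM), glutathione donor and nickel acceptor beads; buffer 50 mM Tris pH 8.0, 300 mM NaCl, 1 mM TCEP; 1 h at 37 C in the dark.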
TDP1 cell noCPT = qHTS for Inhibitors of human tyrosyl-DNA phosphodiesterase 1 (TDP1): qHTS in cells in absence of CPT. AID 686978, 2013. DT40 Tdp1-/- hTDP1 cells, no CPT, ATP luminescence, 48 h. actives 15% (n = 420,000). Potency, µM (titrated, usually from 46.2 µM), without a hit: at the top dose activity change, negative = growth inhibition, most hits filed as inhibitors; also: potency is read from the fitted curve at half-maximal effect; nearly all actives have a fitted effect of over 55% in size
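Stably hTDP1-transfected Tdp1-null chicken DT40 cells were treated with library compounds minus camptothecin and grown for at least 48 hr at 37 °C, after which cellular ATP was quantified by luminescence.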
CtBP-E1A inh = blocks the CtBP interaction with E1A. AlphaScreen GST-E1A/His-CtBP binding, 1536-well; active compounds read low. activity change, % (test concentration not listed). actives 0.49% (n = 340,000). AID 651724; in the data active = activity change below about -65%; inconclusive = mostly about -30% to -63%
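Homogeneous bead-based format: GST-tagged E1A captured on glutathione donor beads, His-tagged CtBP on nickel acceptor beads; compounds precede bead addition by 2 h at 37 °C.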
IL1B secr inh = inhibitors of inflammasome signaling (IL-1 beta secretion) | actives 4.7% (n = 360,000) | AID 743279 | THP-1 LPS/ATP IL-1B secretion, AlphaLISA, 16 h; active compounds read low | activity change, % at 57.5 µM; in the data active = activity change below about -50%; inconclusive = mostly about -30% to -49%
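THP-1 cells pretreated 1 hr with compounds (up to 57.5 uM final), then stimulated with LPS (250 ng/mL final) plus ATP (1.25 mM final); secreted IL-1B measured by AlphaLISA after 16 hr, decreased signal indicating inhibition.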
* = called active by the depositor; ? = inconclusive; / = no result shown; [ ] = another dose, or the depositor's remark. Unless noted, calls follow the shape of the dose curve; as a rule, active = well fitted curve in the direction sought with a large enough effect; inconclusive = small, poorly fitted or top-dose-only effect, or another doubt; inactive = no such curve, though single readings can be large; an effect the other way counts as inactive or inconclusive. % is scaled to controls: 0 for no effect and ±100 for the full control effect.

SMILES | TDP1 cell CPT | TDP1 block | Six1-Eya2 blk | TDP1 cell noCPT | CtBP-E1A inh | IL1B secr inh
COc1cc2c(cc1OC)CN(C(=O)c1ccc([N+](=O)[O-])o1)CC2 | ? | 6% | 0 | ? | 0 | ?
CCOc1ccccc1Nc1sc(C(=O)c2ccccc2)c(N)c1C(=O)NCCc1ccccc1 | ? | 7% | / | ? | / | /
O=C(OCC(=O)c1c[nH]c2ccccc12)c1ccc(OC(F)F)cc1 | -15% | / | 5 | -24% | -17 | 5
CCCCn1c(N)c(N(CC(C)C)C(=O)c2cc(-c3ccco3)nc3ccccc23)c(=O)[nH]c1=O | -2% | / | -11 | -21% | 0 | -1
C=CC[C@H](CC(=O)N(CCO)Cc1ccccc1)C(=O)N[C@H](COC(=O)[C@@H](CC=C)Cc1ccc(F)cc1)C(C)(C)C | ? | -3% | -2 | ? | -4 | -61*
CCOc1cc(/C=N/N=C/c2ccc(O)c(OCC)c2)ccc1O | -21% | / | -9 | -8% | -8 | 35
CC1=C(CC(=O)c2ccccc2)C(=O)c2ccccc2C1=O | 8.2µM* | 12% | ? | 12µM* | -20 | 42
CCCCCC(=O)NNC(=S)NC(C)=O | ? | 12% | -2 | 18µM* | -9 | 16
Cn1c(=O)c2c(nc(NCc3ccco3)n2Cc2ccc(Cl)cc2Cl)n(C)c1=O | 12µM* | -4% | 8 | 10µM* | 9 | 34
COc1ccc(N2CCN(C(=O)c3cnc(SC)nc3C)CC2)cc1 | 0% | 0% | / | -13% | / | /
O=C(Nc1cc(-c2nc3ccccc3o2)ccc1Cl)c1ccc(N2CCCCC2)c([N+](=O)[O-])c1 | ? | -6% | / | 18µM* | / | /
Cc1oc(-c2ccccc2F)nc1CN1CCC(C(=O)NCc2cccnc2)CC1 | 1% | 3% | -1 | 2% | 0 | 12
COc1ccc(CCNC(=O)CCC(=O)N2CC(C)Oc3ccc(Cl)cc32)cc1OC (stereo not given) | 18µM* | / | 0 | ? | 1 | -1
Cc1cn(C2OC(COC(=O)c3ccccc3)C(OC(=O)c3ccccc3)C2OC(=O)c2ccccc2)c(=O)[nH]c1=O (stereo not given) | 23µM* | 5% | -9 | ? | -6 | -15
CC(C)CCOP(=O)(c1ccccc1)c1ccccc1 | ? | 5% | 12 | ? | 5 | -23
COc1ccc(C(=O)c2sc(Nc3cccc(OC)c3)c(C(=O)Nc3cccc(C)c3C)c2N)cc1 | 18µM* | 8% | -13 | 10µM* | ? | 68
O=C(NC1CC1)C1CCN(c2nc3ccccc3s2)CC1 | -17% | 3% | 0 | 9% | 0 | 13
CCOc1ccc(CNC(=O)c2cccn2-c2nnc(N3CCCCC3)s2)cc1OC | 26µM* | 3% | / | 16µM* | / | /
COc1ccc(C(C)(NC(C)=O)c2nc(-c3ccccc3OC)cs2)cc1 (stereo not given) | 18µM* | / | -10 | 12µM* | -5 | -23
CCOC(=O)c1c(C(F)(F)F)cc(-c2ccc(F)cc2)nc1C | -3% | -1% | 25 | -39% | 36 | -3
CCOc1ccc(C(C)NC(=O)Cc2ccccc2F)cc1OCC (stereo not given) | 2% | 5% | 22 | -10% | -9 | -1
Cc1ccc(C)c(C(=O)CSc2n[nH]c(-c3ccncc3)n2)c1 | -24% | 3% | -8 | ? | -8 | 0
CSCCC(NC(=O)c1cccc([N+](=O)[O-])c1)c1nc2ccccc2[nH]1 (stereo not given) | -6% | 8% | 2 | -5% | 1 | 0
CCCCOC(=O)c1c(N)n(-c2ccc(OC)cc2OC)c2nc3ccccc3nc12 | 12µM* | / | / | 16µM* | / | /
O=C(c1ccc([N+](=O)[O-])o1)N1CCc2ccccc21 | 10µM* | / | 0 | 12µM* | -3 | ?
SMILES | TDP1 cell CPT | TDP1 block | Six1-Eya2 blk | TDP1 cell noCPT | CtBP-E1A inh | IL1B secr inh
Cc1ccccc1C(=O)NC(=O)Nc1ccc(-n2nc(C(F)(F)F)cc2C(F)(F)F)cc1 | -24% | 6% | / | ? | / | /
Cc1ccc(CN2CCC(CNC(=O)C3CCCN(c4ncnc5c4nc4n5CCCCC4)C3)CC2)cc1 (stereo not given) | ? | 8% | -1 | ? | -6 | -66*
COc1ccccc1N1CCN(C(=O)c2ccncc2)CC1 | -9% | 1% | 2 | ? | 1 | 16
OC[C@@H]1CN(Cc2ccc(-c3ccccc3)cc2)C[C@H](n2cnc3c(Nc4ccccc4)ncnc32)O1 | 4.1µM* | / | -12 | ? | -14 | ?
CN(C)/C=C(\C#N)c1nc2ccccc2[nH]1 | -2% | 6% | -2 | ? | 0 | -11
COC(=O)[C@H]1C[C@H]2[C@@H]3CC[C@H]4C[C@@H](OC)CC[C@]4(C)[C@H]3CC[C@]2(C)[C@@]2(CCCO2)O1 | ? | / | 1 | 16µM* | 5 | -4
O=C(N/N=C/c1cccc2ccccc12)c1ccncc1 | 2% | / | -11 | -16% | / | -2
Cc1cc(-n2c(SCC(=O)Nc3ccc(Br)cc3)nc3n[nH]c(C)c3c2=N)ccc1Cl | ? | 1% | 1 | ? | 2 | 16
Cc1cc(Nc2sc(C(=O)c3ccc(F)cc3)c(N)c2C(=O)Nc2ccc(F)cc2)ccc1Cl | 12µM* | 11% | / | 3.7µM* | / | /
Cc1ccc(S(=O)(=O)N2CCN(C(=S)NCc3ccc4c(c3)OCO4)CC2)cc1 | ? | 2% | -21 | ? | 9 | -21
COc1ccc(Nc2ncnc3c2cnn3-c2ccc(C)cc2)cc1Cl | ? | 10% | / | 23µM* | / | /
O=C(CCl)Nc1cc(S(=O)(=O)N2CCCCCC2)ccc1Cl | 3.7µM* | -2% | 10 | 2.6µM* | -2 | -101*
COc1ccccc1C(=O)Oc1c(Sc2ccccc2)c(C)nn1C(C)(C)C | ? | -6% | / | 15µM* | / | /
COc1ccc(CC(=O)NCCc2sc(-c3cccc(F)c3)nc2C)cc1 | -27% | -1% | / | ? | / | /
O=C(CN(C1CC1)S(=O)(=O)c1ccc(S(=O)(=O)N2CCCCCC2)cc1)Nc1ccccc1 | -9% | 0% | 5 | -25% | 4 | 12
CC(C)(C)c1ccc(C(=O)CCCSC2=C(C#N)C(c3ccco3)C3=C(CCCC3=O)N2)cc1 (stereo not given) | 16µM* | 3% | -4 | 9.2µM* | -6 | -11
CCc1cc(C(=O)N2CCCC(C(=O)c3cccc(OC(C)C)c3)C2)n(C)n1 (stereo not given) | 16µM* | 6% | 10 | 18µM* | 1 | 24
